# Data: article PMC5795388
# Tests used:
# Assay in all cases: cross-link between two proteins; cross-linking mass spectrometry
# [1] = target: ATP synthase peripheral stalk subunit d, mitochondrial (UniProt Q9DCX2)
# [2] = target: NADH dehydrogenase [ubiquinone] 1 alpha subcomplex subunit 13 (UniProt Q9ERS2)
# [3] = target: Mitochondrial import inner membrane translocase subunit TIM14 (UniProt Q9CQV7)
# [4] = target: Dihydrolipoyllysine-residue succinyltransferase component of 2-oxoglutarate dehydrogenase complex, mitochondrial (UniProt Q9D2G2)
# [5] = target: Cytochrome b-c1 complex subunit 7 (UniProt Q9D855)
# [6] = target: ATP synthase F(0) complex subunit g, mitochondrial (UniProt Q9CPQ8)
# [7] = target: ATP synthase peripheral stalk subunit OSCP, mitochondrial (UniProt Q9DB20)
# [8] = target: Cytochrome b-c1 complex subunit 6, mitochondrial (UniProt P99028)
# [9] = target: Cytochrome c oxidase subunit 6C (UniProt Q9CPQ1)
# [10] = target: Cytochrome c oxidase subunit 7B, mitochondrial (UniProt P56393)
# [11] = target: Dynamin-like GTPase OPA1, mitochondrial (UniProt P58281)
# Protein FAM162A = Protein FAM162A (UniProt Q9D6U8)
# [12] = target: Apoptosis-inducing factor 1, mitochondrial (UniProt Q9Z0X1)
# [13] = target: NADH dehydrogenase [ubiquinone] 1 beta subcomplex subunit 8, mitochondrial (UniProt Q9D6J5)
# [14] = target: NADH dehydrogenase [ubiquinone] 1 alpha subcomplex subunit 9, mitochondrial (UniProt Q9DC69)
# [15] = target: Succinate dehydrogenase [ubiquinone] iron-sulfur subunit, mitochondrial (UniProt Q9CQA3)
# [16] = target: Cytochrome b-c1 complex subunit 2, mitochondrial (UniProt Q9DB77)
# [17] = target: Cytochrome b-c1 complex subunit 9 (UniProt Q8R1I1)
# [18] = target: Cytochrome c oxidase subunit FA4 (UniProt Q62425)
# Sequence of Cytochrome c oxidase subunit FA4 (Q62425 whole entry): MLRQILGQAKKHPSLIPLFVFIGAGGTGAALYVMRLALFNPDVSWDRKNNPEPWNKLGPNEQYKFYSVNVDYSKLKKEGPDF
# Sequence of Dihydrolipoyllysine-residue succinyltransferase component of 2-oxoglutarate dehydrogenase complex, mitochondrial (Q9D2G2 whole entry, one chain of several): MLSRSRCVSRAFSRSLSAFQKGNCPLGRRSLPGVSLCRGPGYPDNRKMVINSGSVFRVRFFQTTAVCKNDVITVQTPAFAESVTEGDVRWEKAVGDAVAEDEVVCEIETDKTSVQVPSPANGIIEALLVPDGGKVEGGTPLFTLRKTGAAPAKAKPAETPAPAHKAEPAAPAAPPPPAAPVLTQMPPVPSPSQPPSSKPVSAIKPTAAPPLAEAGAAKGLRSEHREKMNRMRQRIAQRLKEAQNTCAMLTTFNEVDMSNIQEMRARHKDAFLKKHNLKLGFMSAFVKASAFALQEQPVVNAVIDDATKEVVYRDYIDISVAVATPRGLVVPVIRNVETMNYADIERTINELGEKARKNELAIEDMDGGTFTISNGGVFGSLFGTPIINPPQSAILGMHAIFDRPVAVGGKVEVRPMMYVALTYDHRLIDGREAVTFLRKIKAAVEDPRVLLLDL
# Sequence of NADH dehydrogenase [ubiquinone] 1 alpha subcomplex subunit 9, mitochondrial (Q9DC69 whole entry, one chain of several): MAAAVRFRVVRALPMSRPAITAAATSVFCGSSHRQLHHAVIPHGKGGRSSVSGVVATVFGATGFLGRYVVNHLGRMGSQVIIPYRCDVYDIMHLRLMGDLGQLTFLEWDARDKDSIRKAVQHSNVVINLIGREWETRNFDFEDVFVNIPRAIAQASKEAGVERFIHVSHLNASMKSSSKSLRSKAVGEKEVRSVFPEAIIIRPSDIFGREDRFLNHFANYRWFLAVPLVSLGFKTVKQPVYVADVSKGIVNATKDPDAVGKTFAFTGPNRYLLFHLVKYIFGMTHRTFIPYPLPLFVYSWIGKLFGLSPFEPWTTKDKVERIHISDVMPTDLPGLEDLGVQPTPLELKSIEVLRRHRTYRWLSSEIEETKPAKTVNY
# Sequence of Cytochrome c oxidase subunit 7B, mitochondrial (P56393 whole entry): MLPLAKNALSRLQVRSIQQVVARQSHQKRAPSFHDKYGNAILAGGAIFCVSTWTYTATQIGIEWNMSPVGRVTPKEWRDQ
# Sequence of ATP synthase peripheral stalk subunit OSCP, mitochondrial (Q9DB20 whole entry): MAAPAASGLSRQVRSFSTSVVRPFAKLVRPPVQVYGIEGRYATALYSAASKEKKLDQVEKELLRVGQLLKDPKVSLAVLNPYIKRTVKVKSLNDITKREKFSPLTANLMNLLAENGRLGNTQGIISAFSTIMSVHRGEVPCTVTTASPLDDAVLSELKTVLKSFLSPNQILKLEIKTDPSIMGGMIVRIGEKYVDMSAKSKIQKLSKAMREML
# Sequence of Mitochondrial import inner membrane translocase subunit TIM14 (Q9CQV7 whole entry): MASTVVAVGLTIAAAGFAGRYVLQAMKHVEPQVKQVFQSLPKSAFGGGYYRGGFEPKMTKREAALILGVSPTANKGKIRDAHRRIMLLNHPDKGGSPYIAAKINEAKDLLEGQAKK
# Sequence of NADH dehydrogenase [ubiquinone] 1 beta subcomplex subunit 8, mitochondrial (Q9D6J5 whole entry, one chain of several): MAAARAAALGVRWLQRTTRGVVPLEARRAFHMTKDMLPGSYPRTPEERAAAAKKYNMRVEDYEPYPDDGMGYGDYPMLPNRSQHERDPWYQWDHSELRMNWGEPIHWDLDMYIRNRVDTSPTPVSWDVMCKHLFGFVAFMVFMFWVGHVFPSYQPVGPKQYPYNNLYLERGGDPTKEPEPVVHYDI
# Sequence of Cytochrome b-c1 complex subunit 9 (Q8R1I1 whole entry, one chain of several): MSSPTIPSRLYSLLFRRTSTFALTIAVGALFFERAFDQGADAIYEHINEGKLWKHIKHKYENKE
# Sequence of Cytochrome c oxidase subunit 6C (Q9CPQ1 whole entry): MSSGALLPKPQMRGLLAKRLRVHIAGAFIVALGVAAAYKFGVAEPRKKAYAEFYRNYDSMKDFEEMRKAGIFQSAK
# Sequence of Cytochrome b, P00158 (P00158 whole entry): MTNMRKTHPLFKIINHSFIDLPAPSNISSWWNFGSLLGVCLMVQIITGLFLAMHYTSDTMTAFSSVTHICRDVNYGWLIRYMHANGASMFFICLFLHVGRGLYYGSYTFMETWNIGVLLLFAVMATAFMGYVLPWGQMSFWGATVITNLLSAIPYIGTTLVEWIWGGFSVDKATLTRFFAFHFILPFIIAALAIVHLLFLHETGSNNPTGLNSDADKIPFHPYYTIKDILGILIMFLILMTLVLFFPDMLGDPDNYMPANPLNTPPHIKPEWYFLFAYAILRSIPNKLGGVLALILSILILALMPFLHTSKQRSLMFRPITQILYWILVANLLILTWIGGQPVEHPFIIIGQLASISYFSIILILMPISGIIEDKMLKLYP
# Sequence of Cytochrome b-c1 complex subunit 2, mitochondrial (Q9DB77 whole entry, one chain of several): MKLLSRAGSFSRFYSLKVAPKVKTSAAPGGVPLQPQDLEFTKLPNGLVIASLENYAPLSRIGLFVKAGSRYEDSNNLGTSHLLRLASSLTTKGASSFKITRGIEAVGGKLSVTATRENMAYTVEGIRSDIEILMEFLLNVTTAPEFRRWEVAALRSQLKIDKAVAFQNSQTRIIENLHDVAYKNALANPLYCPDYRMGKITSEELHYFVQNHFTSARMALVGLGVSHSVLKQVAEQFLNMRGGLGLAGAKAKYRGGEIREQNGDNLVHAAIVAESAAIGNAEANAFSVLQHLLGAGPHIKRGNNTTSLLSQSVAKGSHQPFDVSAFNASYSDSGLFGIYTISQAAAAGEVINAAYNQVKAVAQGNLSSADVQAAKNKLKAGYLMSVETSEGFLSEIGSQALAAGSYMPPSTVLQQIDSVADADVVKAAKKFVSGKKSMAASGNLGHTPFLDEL
# Sequence of Trifunctional enzyme subunit alpha, mitochondrial, Q8BMS1 (Q8BMS1 whole entry): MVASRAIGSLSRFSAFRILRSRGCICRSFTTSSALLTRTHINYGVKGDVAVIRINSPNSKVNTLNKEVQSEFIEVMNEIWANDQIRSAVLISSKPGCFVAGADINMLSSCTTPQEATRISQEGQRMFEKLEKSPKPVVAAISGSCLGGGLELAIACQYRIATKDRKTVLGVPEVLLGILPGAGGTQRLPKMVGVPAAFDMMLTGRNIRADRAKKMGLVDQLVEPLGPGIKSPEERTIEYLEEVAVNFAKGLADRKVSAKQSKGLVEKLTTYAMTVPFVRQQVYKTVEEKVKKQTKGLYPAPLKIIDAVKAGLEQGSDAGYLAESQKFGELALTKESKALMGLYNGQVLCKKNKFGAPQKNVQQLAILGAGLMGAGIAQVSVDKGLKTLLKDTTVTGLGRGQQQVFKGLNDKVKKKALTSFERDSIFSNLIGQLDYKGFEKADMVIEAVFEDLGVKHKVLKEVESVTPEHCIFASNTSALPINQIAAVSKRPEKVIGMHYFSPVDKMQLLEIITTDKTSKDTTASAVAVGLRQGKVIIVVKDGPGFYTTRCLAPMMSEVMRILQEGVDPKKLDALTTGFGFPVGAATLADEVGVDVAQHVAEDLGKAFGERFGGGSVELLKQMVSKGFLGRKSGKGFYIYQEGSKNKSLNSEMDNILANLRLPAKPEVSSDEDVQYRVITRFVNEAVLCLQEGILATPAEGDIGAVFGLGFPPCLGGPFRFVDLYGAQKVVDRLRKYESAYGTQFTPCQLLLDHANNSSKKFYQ
# Sequence of ATP synthase peripheral stalk subunit d, mitochondrial (Q9DCX2 whole entry): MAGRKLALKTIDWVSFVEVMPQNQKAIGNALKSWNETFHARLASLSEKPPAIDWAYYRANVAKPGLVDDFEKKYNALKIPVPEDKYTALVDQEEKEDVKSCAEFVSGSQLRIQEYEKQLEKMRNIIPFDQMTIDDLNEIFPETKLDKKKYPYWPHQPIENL
# Sequence of Dynamin-like GTPase OPA1, mitochondrial (P58281 whole entry): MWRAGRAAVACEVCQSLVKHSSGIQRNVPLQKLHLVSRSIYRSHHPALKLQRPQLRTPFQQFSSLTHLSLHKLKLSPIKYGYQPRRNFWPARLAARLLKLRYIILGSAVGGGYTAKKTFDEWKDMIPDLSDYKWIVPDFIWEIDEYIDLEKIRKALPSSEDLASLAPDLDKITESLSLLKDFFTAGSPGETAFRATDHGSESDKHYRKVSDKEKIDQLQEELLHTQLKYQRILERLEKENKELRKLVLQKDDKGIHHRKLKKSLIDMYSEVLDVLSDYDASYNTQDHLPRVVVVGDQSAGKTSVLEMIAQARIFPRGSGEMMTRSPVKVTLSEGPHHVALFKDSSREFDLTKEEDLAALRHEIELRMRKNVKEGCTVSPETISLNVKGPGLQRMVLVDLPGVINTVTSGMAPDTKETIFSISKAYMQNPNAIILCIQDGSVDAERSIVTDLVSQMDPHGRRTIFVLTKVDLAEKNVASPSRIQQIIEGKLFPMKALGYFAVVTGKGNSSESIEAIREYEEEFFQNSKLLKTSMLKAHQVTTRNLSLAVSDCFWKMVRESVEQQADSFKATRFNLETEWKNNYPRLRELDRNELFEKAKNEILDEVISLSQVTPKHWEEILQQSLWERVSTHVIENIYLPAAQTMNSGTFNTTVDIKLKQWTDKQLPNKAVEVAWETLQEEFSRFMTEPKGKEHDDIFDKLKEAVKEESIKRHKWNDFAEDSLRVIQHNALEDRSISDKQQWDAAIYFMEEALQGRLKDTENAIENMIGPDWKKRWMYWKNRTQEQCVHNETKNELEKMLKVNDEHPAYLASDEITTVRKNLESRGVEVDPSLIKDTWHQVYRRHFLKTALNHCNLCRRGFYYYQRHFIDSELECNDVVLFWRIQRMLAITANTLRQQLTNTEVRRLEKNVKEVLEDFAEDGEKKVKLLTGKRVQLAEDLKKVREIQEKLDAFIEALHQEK
# Sequence of NADH dehydrogenase [ubiquinone] 1 alpha subcomplex subunit 13 (Q9ERS2 whole entry, one chain of several): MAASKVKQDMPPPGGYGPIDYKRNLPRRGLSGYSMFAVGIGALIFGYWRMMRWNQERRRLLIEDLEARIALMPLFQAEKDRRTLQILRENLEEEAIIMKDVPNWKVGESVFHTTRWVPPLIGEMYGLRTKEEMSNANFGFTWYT
# Sequence of ATP synthase F(0) complex subunit g, mitochondrial (Q9CPQ8 whole entry, one chain of several): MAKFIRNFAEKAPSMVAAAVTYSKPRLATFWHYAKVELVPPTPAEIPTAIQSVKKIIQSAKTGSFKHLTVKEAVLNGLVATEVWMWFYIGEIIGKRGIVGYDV
# Sequence of Cytochrome b-c1 complex subunit 6, mitochondrial (P99028 whole entry, one chain of several): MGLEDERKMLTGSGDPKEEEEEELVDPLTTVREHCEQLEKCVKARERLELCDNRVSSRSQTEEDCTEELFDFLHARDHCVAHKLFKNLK
substance,measurement,setting,value
"Trifunctional enzyme subunit alpha, mitochondrial, Q8BMS1",listed as a hit,[1],yes
"NADH dehydrogenase [ubiquinone] 1 alpha subcomplex subunit 8, Q9DCJ5",listed as a hit,[2],yes
"Mitochondrial import inner membrane translocase subunit TIM16, Q9CQV1",listed as a hit,[3],yes
"2-oxoglutarate dehydrogenase complex component E1, Q60597",listed as a hit,[4],yes
"Cytochrome b, P00158",listed as a hit,[5],yes
"ADP/ATP translocase 1, P48962",listed as a hit,[6],yes
same,listed as a hit,[7],yes
same,listed as a hit,[8],yes
same,listed as a hit,[9],yes
same,listed as a hit,[10],yes
same,listed as a hit,[11],yes
same,listed as a hit,Protein FAM162A,yes
"Cytochrome c oxidase subunit FA4, Q62425",listed as a hit,[12],yes
"NADH dehydrogenase [ubiquinone] 1 beta subcomplex subunit 11, mitochondrial, O09111",listed as a hit,[13],yes
"StAR-related lipid transfer protein 7, mitochondrial, Q8R1R3",listed as a hit,[14],yes
"ATP synthase F(0) complex subunit g, mitochondrial, Q9CPQ8",listed as a hit,[15],yes
"Alpha-ketoglutarate dehydrogenase component 4, Q9CQX8",listed as a hit,[4],yes
"Cytochrome c1, heme protein, mitochondrial, Q9D0M3",listed as a hit,[16],yes
"Cytochrome c oxidase subunit 7B, mitochondrial, P56393",listed as a hit,[17],yes
same,listed as a hit,[18],yes
